The source made the active and inactive calls. How the source made its calls: active means hit-call score of the fitted dose curve at least 0.9, where 1 is the maximum; inactive means score below 0.9.
Legend:
[1] = read-out: Human Leukocyte Antigen - DR isotype (HLADR), HLA-DRA (gene 3122); assay: BSK_CASM3C_HLADR: BioMAP Diversity Plus: CASM3C Assay for Human Leukocyte Antigen - DR isotype (HLADR) Biomarker Activity (AID 2283043); details: primary human coronary artery smooth muscle cells; actives raise or lower the signal;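 further: cell-surface HLA-DR protein level quantified by ELISA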
[2] = read-out: Macrophage colony-stimulating factor (MCSF), CSF1 (gene 1435); assay: BSK_CASM3C_MCSF: BioMAP Diversity Plus: CASM3C Assay for Macrophage colony-stimulating factor (MCSF) Biomarker Activity (AID 2283044); details: primary human coronary artery smooth muscle cells; actives raise or lower the signal;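 further: M-CSF protein amount quantified by ELISA after 24 h exposure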
[3] = read-out: Low-density lipoprotein receptor (LDLR), LDLR (gene 3949); assay: BSK_CASM3C_LDLR: BioMAP Diversity Plus: CASM3C Assay for Low-density lipoprotein receptor (LDLR) Biomarker Activity (AID 2283045); details: primary human coronary artery smooth muscle cells; actives raise or lower the signal;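 further: LDLR protein level on the cell surface quantified by ELISA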
[4] = read-out: Monocyte Chemoattractant Protein-1 (MCP1), CCL2 (gene 6347); assay: BSK_CASM3C_MCP1: BioMAP Diversity Plus: CASM3C Assay for Monocyte Chemoattractant Protein-1 (MCP1) Biomarker Activity (AID 2283046); details: primary human coronary artery smooth muscle cells; actives raise or lower the signal
[5] = BSK_CASM3C_Proliferation: Cell Proliferation Assessment in the BioMAP Diversity Plus: CASM3C Assay (AID 2283047); details: primary human coronary artery smooth muscle cells;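 further: sulforhodamine B total protein stain as relative cell number at 560 nm; sub-confluent cells exposed 48 h before staining; fitted both ways against DMSO so gain or loss of cell number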
[6] = read-out: Monokine induced gamma interferon (MIG), CXCL9 (gene 4283); assay: BSK_CASM3C_MIG: BioMAP Diversity Plus: CASM3C Assay for Monokine induced gamma interferon (MIG) Biomarker Activity (AID 2283048); details: primary human coronary artery smooth muscle cells; actives raise or lower the signal;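 further: MIG protein level measured by ELISA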
[7] = read-out: serum amyloid A (SAA), SAA1 (gene 6288); assay: BSK_CASM3C_SAA: BioMAP Diversity Plus: CASM3C Assay for serum amyloid A (SAA) Biomarker Activity (AID 2283049); details: primary human coronary artery smooth muscle cells; actives raise or lower the signal
[8] = BSK_CASM3C_SRB: Viability Assessment in the BioMAP Diversity Plus: CASM3C Assay (AID 2283050); details: primary human coronary artery smooth muscle cells;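 further: cells exposed to compound for 24 h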
[9] = read-out: Thrombomodulin, THBD (gene 7056); assay: BSK_CASM3C_Thrombomodulin: BioMAP Diversity Plus: CASM3C Assay for Thrombomodulin Biomarker Activity (AID 2283051); details: primary human coronary artery smooth muscle cells; actives raise or lower the signal;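 further: thrombomodulin protein level measured by ELISA 24 h after dosing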
[10] = read-out: Tissue Factor, F3 (gene 2152); assay: BSK_CASM3C_TissueFactor: BioMAP Diversity Plus: CASM3C Assay for Tissue Factor Biomarker Activity (AID 2283052); details: primary human coronary artery smooth muscle cells; actives raise or lower the signal;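 further: cell surface tissue factor protein level read by ELISA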
[11] = read-out: Urokinase-type plasminogen activator receptor (uPAR), PLAUR (gene 5329); assay: BSK_CASM3C_uPAR: BioMAP Diversity Plus: CASM3C Assay for Urokinase-type plasminogen activator receptor (uPAR) Biomarker Activity (AID 2283054); details: primary human coronary artery smooth muscle cells; actives raise or lower the signal;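 further: cell-surface uPAR protein level quantified by ELISA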
[12] = read-out: Vascular cell adhesion molecule 1 (VCAM1), VCAM1 (gene 7412); assay: BSK_CASM3C_VCAM1: BioMAP Diversity Plus: CASM3C Assay for Vascular cell adhesion molecule 1 (VCAM1) Biomarker Activity (AID 2283055); details: primary human coronary artery smooth muscle cells; actives raise or lower the signal;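 further: VCAM-1 protein level quantified by ELISA on the cells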
[13] = read-out: Collagen III, COL3A1 (gene 1281); assay: BSK_hDFCGF_CollagenIII: BioMAP Diversity Plus: hDFCGF Assay for Collagen III Biomarker Activity (AID 2283056); details: primary human foreskin fibroblasts; actives raise or lower the signal
Procedure, shortened: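 Cells: human foreskin fibroblasts, primary. Dosing followed by 24 h incubation, then ELISA for collagen III. Both increases and decreases scored relative to DMSO.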

[14] = read-out: Epidermal growth factor receptor (EGFR), EGFR (gene 1956); assay: BSK_hDFCGF_EGFR: BioMAP Diversity Plus: hDFCGF Assay for Epidermal growth factor receptor (EGFR) Biomarker Activity (AID 2283057); details: primary human foreskin fibroblasts; actives raise or lower the signal
Procedure, shortened: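 EGFR levels by ELISA in human dermal fibroblast cultures, 24 h post-treatment, fitted bidirectionally versus DMSO. Parallel wells stained with sulforhodamine B to detect overt cytotoxicity.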

[15] = read-out: Interleukin-8 (IL8), CXCL8 (gene 3576); assay: BSK_hDFCGF_IL8: BioMAP Diversity Plus: hDFCGF Assay for Interleukin-8 (IL8) Biomarker Activity (AID 2283058); details: primary human foreskin fibroblasts; actives raise or lower the signal
Procedure, shortened: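 IL-8 levels from compound-treated primary human fibroblasts were read by ELISA at 24 h, with DMSO serving as baseline for bidirectional fitting.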

[16] = read-out: Macrophage colony-stimulating factor (MCSF), CSF1 (gene 1435); assay: BSK_hDFCGF_MCSF: BioMAP Diversity Plus: hDFCGF Assay for Macrophage colony-stimulating factor (MCSF) Biomarker Activity (AID 2283060); details: primary human foreskin fibroblasts; actives raise or lower the signal
Procedure, shortened: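 M-CSF levels, determined by ELISA, are taken at 24 h after dosing human skin fibroblasts. Responses in either direction are fitted with DMSO serving as the baseline.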

[17] = BSK_hDFCGF_SRB: Viability Assessment in the BioMAP Diversity Plus: hDFCGF Assay (AID 2283061); details: primary human foreskin fibroblasts;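 further: cells exposed to compound for 24 h before the read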
Procedure, shortened: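 Cells were dosed with test chemical, cultured 24 h, fixed with 10% TCA, then stained with 0.1% SRB and read at 560 nm. The fibroblasts were human foreskin primary cells, and DMSO served as baseline.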

[18] = read-out: TIMP metallopeptidase inhibitor 1 (TIMP1), TIMP1 (gene 7076); assay: BSK_hDFCGF_TIMP1: BioMAP Diversity Plus: hDFCGF Assay for TIMP metallopeptidase inhibitor 1 (TIMP1) Biomarker Activity (AID 2283062); details: primary human foreskin fibroblasts; actives raise or lower the signal
Procedure, shortened: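 Fibroblasts from human foreskin are treated with test chemical and harvested at 24 h. TIMP-1 is quantified by ELISA, and gain or loss of signal is scored against DMSO.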

[19] = read-out: Monokine induced gamma interferon (MIG), CXCL9 (gene 4283); assay: BSK_hDFCGF_MIG: BioMAP Diversity Plus: hDFCGF Assay for Monokine induced gamma interferon (MIG) Biomarker Activity (AID 2283063); details: primary human foreskin fibroblasts; actives raise or lower the signal
Procedure, shortened: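 MIG signal, determined by ELISA, reflects 24 h chemical exposure of human skin primary fibroblasts. DMSO serves as negative control and baseline.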

[20] = read-out: Matrix Metallopeptidase 1 (MMP1), MMP1 (gene 4312); assay: BSK_hDFCGF_MMP1: BioMAP Diversity Plus: hDFCGF Assay for Matrix Metallopeptidase 1 (MMP1) Biomarker Activity (AID 2283064); details: primary human foreskin fibroblasts; actives raise or lower the signal
Procedure, shortened: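 Human foreskin fibroblasts exposed to chemical for 24 h; MMP1 detected by ELISA, with DMSO as baseline for bidirectional fitting.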

[21] = read-out: Vascular cell adhesion molecule 1 (VCAM1), VCAM1 (gene 7412); assay: BSK_hDFCGF_VCAM1: BioMAP Diversity Plus: hDFCGF Assay for Vascular cell adhesion molecule 1 (VCAM1) Biomarker Activity (AID 2283065); details: primary human foreskin fibroblasts; actives raise or lower the signal
Procedure, shortened: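 Cells are dosed, cultured for 24 h, then VCAM-1 is quantified by ELISA; signal increases and decreases are both fitted relative to DMSO.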

[22] = read-out: Plasminogen activator inhibitor-1 (PAI1), SERPINE1 (gene 5054); assay: BSK_hDFCGF_PAI1: BioMAP Diversity Plus: hDFCGF Assay for Plasminogen activator inhibitor-1 (PAI1) Biomarker Activity (AID 2283066); details: primary human foreskin fibroblasts; actives raise or lower the signal
Procedure, shortened: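 PAI-1 levels in human dermal foreskin fibroblasts were quantified by ELISA 24 h after dosing, with gain or loss analysed against DMSO. Overt cytotoxicity was checked by sulforhodamine B total-protein staining in parallel cultures.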

[23] = read-out: Intercellular Adhesion Molecule 1 (ICAM1), ICAM1 (gene 3383); assay: BSK_KF3CT_ICAM1: BioMAP Diversity Plus: KF3CT Assay for Intercellular Adhesion Molecule 1 (ICAM1) Biomarker Activity (AID 2283067); details: primary human keratinocytes with fibroblasts; actives raise or lower the signal
Procedure, shortened: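 Dose the keratinocyte/fibroblast co-culture, wait 24 h, measure ICAM-1 by ELISA, then fit increases or decreases against DMSO. Cytotoxicity is checked in parallel cultures by SRB total-protein staining.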

[24] = read-out: Interferon-gamma inducible Protein 10 (IP10), CXCL10 (gene 3627); assay: BSK_KF3CT_IP10: BioMAP Diversity Plus: KF3CT Assay for Interferon-gamma inducible Protein 10 (IP10) Biomarker Activity (AID 2283068); details: primary human keratinocytes with fibroblasts; actives raise or lower the signal
Procedure, shortened: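 KF3CT co-culture (keratinocytes + foreskin fibroblasts), 24 h compound, IP-10 by ELISA; bidirectional fit vs DMSO baseline.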

[25] = BSK_KF3CT_SRB: Viability Assessment in the BioMAP Diversity Plus: KF3CT Assay (AID 2283069); details: primary human keratinocytes with fibroblasts;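 further: fitted for both signal gain and loss against DMSO baseline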
Procedure, shortened: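 Overt cytotoxicity is assessed as total protein by sulforhodamine B staining in parallel human skin co-cultures at 24 h after dosing. DMSO serves as negative control and baseline.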

[26] = read-out: Interleukin-1 alpha (IL1a), IL1A (gene 3552); assay: BSK_KF3CT_IL1a: BioMAP Diversity Plus: KF3CT Assay for Interleukin-1 alpha (IL1a) Biomarker Activity (AID 2283070); details: primary human keratinocytes with fibroblasts; actives raise or lower the signal
Procedure, shortened: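 Readout is IL-1a level by ELISA, compared bidirectionally with DMSO as baseline. Cells: human keratinocytes co-cultured with foreskin fibroblasts, harvested 24 h post-dose.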

[27] = read-out: TIMP metallopeptidase inhibitor 2 (TIMP2), TIMP2 (gene 7077); assay: BSK_KF3CT_TIMP2: BioMAP Diversity Plus: KF3CT Assay for TIMP metallopeptidase inhibitor 2 (TIMP2) Biomarker Activity (AID 2283071); details: primary human keratinocytes with fibroblasts; actives raise or lower the signal
Procedure, shortened: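 TIMP-2 measured by ELISA at 24 h in human keratinocyte/fibroblast primary co-cultures exposed to chemicals. Both increases and decreases were fitted against DMSO. Parallel cultures were stained with SRB for total protein as an overt-cytotoxicity check.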

[28] = read-out: C-C motif chemokine 2 (Homo sapiens) (UniProt P13500); assay: BSK_KF3CT_MCP1: BioMAP Diversity Plus: KF3CT Assay for Monocyte Chemoattractant Protein 1 (MCP1/CCL2) Biomarker Activity (AID 2283073); details: primary human keratinocytes with fibroblasts; actives raise or lower the signal
Procedure, shortened: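 Keratinocytes and foreskin fibroblasts were co-cultured, dosed with chemical, and sampled 24 h later. MCP-1 was quantified by ELISA, and the endpoint was analyzed with bidirectional fitting using DMSO as negative control.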

Measured: outcome

CCCC[N+](CCCC)(CCCC)CCCC
inactive: all assays above
